HttQ103 aggreg – qHTS Multiplex Assay to Identify Dual Action Probes in a Cell Model of Huntington: Aggregate Formation (GFP). AID 1688, 2009. actives 1.1% (n = 220,000). PC12 HttQ103-GFP aggregates, Acumen cytometry, 40 h. Potency, µM (highest dose often 46.1 µM), for inactives: at the highest dose activity change, negative = inhibition, hits mostly inhibitors; further: potency means the concentration at half of the fitted maximal effect; on the % scale 0 is the no-effect control and ±100 the full control effect; nearly all actives have a fitted effect of over 60% in size
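PC12/HTTQ103-GFP, ecdysone-inducible; teb 100 nM; cpd qHTS titration; GFP aggregates read on laser cytometer, Ex 488/Em 500-530 nm.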
Coupling enz – qHTS Assay for Inhibitors of Fructose-1,6-bisphosphate Aldolase from Giardia Lamblia: Coupling assay counterscreen. coupling enzyme system counterscreen, AmpLite Red fluorescence. activity change, negative = inhibition, % at 58.2 µM, hits read low. actives 0.67% (n = 290,000); in the data active means activity change below about -30%; further: on the % scale 0 is the no-effect control and ±100 the full control effect
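Counterscreen lacking aldolase: glyceraldehyde-3-phosphate coupling-enzyme reagent preincubated 10 min at RT with compound (at 57.5 uM final), then substrate/coupling system with AmpLite Red added; fluorescence read at 525/598 nm after 20 min RT.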
TexasRed fluor – Total Fluorescence Counterscreen for Inhibitors of the Interaction of Thyroid Hormone Receptor and Steroid Receptor Coregulator 2. Potency, µM (doses to about 106 µM), for the others: at the highest dose fluorescence change, negative = quenching. TRb/SRC2 Texas Red total fluorescence interference. actives 0.29% (n = 280,000). AID 1479, 2009; active means well fitted curve in either direction with a large enough effect; inconclusive means small, poorly fitted or top-dose-only effect; further: potency means the concentration at half of the fitted maximal effect; on the % scale 0 is the no-effect control and ±100 the full control effect
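Human TRb ligand-binding domain at 0.6 uM with 20 nM Texas Red SRC2 peptide in Tris buffer containing 1 uM T3 and 5% DMSO, incubated with compound 5 h at ambient temperature. Total fluorescence (555/632 nm) calculated as parallel + 2 × perpendicular.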
KDM4E inh – qHTS Assay for Inhibitors of Human Jumonji Domain Containing 2E (JMJD2E); Lysine-specific demethylase 4E (Homo sapiens), B2RXH2; JMJD2E catalytic domain, FDH-coupled NADH fluorescence (FDH is formaldehyde dehydrogenase); Potency, µM (highest dose often 57.1 µM), for the others: at the top dose activity change, negative = inhibition, most hits filed as inhibitors; actives 1.6% (n = 230,000); active means well fitted inhibition curve with a large enough effect, not every such curve was filed as active; inconclusive means small, poorly fitted or top-dose-only effect, or another doubt; inactive means no such curve, though single readings can be large or run the other way;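 further: potency means the concentration at half of the fitted maximal effect; 0% = wells with enzyme and -100% = buffer wells without enzyme; nearly all actives have a fitted effect of over 50% in size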
Target sequence (B2RXH2 1-337 limits assumed): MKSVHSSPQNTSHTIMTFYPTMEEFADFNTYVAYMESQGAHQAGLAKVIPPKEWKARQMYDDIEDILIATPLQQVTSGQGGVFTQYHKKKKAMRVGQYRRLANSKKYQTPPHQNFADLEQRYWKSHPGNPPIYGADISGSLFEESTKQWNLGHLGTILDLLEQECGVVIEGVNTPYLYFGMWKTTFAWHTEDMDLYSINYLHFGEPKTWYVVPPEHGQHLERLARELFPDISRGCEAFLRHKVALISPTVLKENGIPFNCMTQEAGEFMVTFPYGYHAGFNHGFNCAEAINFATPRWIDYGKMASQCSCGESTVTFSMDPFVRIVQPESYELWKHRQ
TRb SRC2 PPI – qHTS for Inhibitors of the Interaction of Thyroid Hormone Receptor and Steroid Receptor Coregulator 2; actives 0.065% (n = 280,000); AID 1469, 2008; TRbeta-SRC2 peptide binding, fluorescence polarization; receptor liganded with 1 µM T3; Thyroid hormone receptor beta (Homo sapiens), P10828; Potency, µM (series often up to 106 µM), for inactives: top-dose activity change, negative = inhibition, most hits filed as inhibitors;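 further: potency means the concentration at half of the fitted maximal effect; plate controls were bound peptide for no effect and peptide without receptor for full effect; nearly all actives have a fitted effect of over 50% in size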
Target sequence (P10828 whole entry, looked up): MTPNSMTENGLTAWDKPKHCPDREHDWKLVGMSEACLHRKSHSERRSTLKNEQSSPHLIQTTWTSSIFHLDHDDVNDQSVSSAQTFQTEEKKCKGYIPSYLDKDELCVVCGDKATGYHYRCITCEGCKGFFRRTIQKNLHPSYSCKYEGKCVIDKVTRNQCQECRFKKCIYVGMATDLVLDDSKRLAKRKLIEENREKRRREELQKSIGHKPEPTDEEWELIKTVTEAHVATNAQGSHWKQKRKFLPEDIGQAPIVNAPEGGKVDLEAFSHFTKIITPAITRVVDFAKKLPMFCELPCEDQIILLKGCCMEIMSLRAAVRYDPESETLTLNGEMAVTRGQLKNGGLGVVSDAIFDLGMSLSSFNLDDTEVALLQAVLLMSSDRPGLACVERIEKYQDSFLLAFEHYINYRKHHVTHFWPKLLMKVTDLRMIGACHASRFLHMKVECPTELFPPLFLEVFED
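Polarization signal, normalized between peptide-alone and full complex controls, measured compound effects on T3-liganded human TRb LBD (0.6 uM) binding 20 nM Texas Red SRC2 peptide after 5 hr.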
HTT cytoprotect – qHTS Multiplex Assay to Identify Dual Action Probes in a Cell Model of Huntington: Cytoprotection (ATP); actives 0.14% (n = 230,000); Potency, µM (series often up to 56.4 µM), for the others: cytoprotection (ATP increase), hits mostly activators; PC12 HTT-Q103 induced, cytoprotection, ATP luminescence, 40 h; further: potency means the concentration at half of the fitted maximal effect; % of control where 0% means no effect; nearly all actives have a fitted effect of over 45% in size
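Cells were plated at 1500 per well in phenol red-free DMEM with 5% equine and 5% calf serum. Tebufenozide (100 nM final) and compounds were added, then ATPlite reagent, and luminescence was read.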
Starred values were filed as active, the others as inactive; ? = inconclusive; · = no result given; [ ] = dose if it differs, or a comment. Hits are enriched below; roughly 2% of the tested compounds scored in any of these assays. Unless noted, the call rests on the fitted dose curve; in most records, active means well fitted curve in the direction sought with a large enough effect; inconclusive means small, poorly fitted or top-dose-only effect, or another doubt; inactive means no such curve, though single readings can be large; an effect the other way counts as inactive or inconclusive.

SMILES	HttQ103 aggreg	Coupling enz	TexasRed fluor	KDM4E inh	TRb SRC2 PPI	HTT cytoprotect
C/C(=N\NC(=O)c1ccc(F)cc1)c1ccccn1	·	-3.2	·	·	·	·
Cc1cc(C)n(-c2nc(Nc3ccccc3C(F)(F)F)nc(-n3nc(C)cc3C)n2)n1	10µM*	-0.2	-1.7%	4.6%	-18.3%	11.2%[1.9 µM]
Cc1ccc(N/C(N)=N/c2nc(C)cc(N3CCCCC3)n2)c(C)c1	12.6µM*	2.6	-0.7%	9.1%	-1.2%	-44.3%
CCc1ccc(NC(=O)CSc2nccn2C2CCCC2)cc1	·	·	-0.6%	·	0.3%	·
COC(=O)c1nc2ccc(N3CCOCC3)cc2c(C)c1C(=O)OC	-1.8%	-50.5*	-1.1%	-9.6%	-3.0%	-117.8%
COc1cc(C(Nc2ccc3c(c2)OCO3)C(=O)NC2CCCCC2)cc(OC)c1OC (centres undefined)	-16.1%	-21.2	-7.1%	28.2µM*	2.5%	-16.2%
CC(C)Nc1ccc(Nc2ccnc3cc4ccccc4cc23)cc1	-9.8%[9.22 µM]	-2.5	-1.7%	-3.5%	3.0%	-35.7%[10 µM]
Cc1ccc2c(=O)c(C(=O)c3ccccc3)cn(CC(=O)Nc3ccc4c(c3)OCCO4)c2n1	·	·	-2.0%	·	5.1%	·
C=CCOn1c(=O)c(-c2ccccc2)[n+]([O-])c2ccccc21	-2.9%	-5.8	-0.7%	20µM*	-0.8%	-23.1%
CCOC(=O)N/N=C1/C[C@@H](O)[C@@H](O)[C@@H]2[C@@H]3C(=O)N(c4cccc(Oc5ccccc5)c4)C(=O)[C@H]3CC[C@H]12	·	2.1	1.9%[11.2 µM]	·	2.2%[11.2 µM]	0.6%[10 µM]
Cc1c(C(=O)N2CCC(C)CC2)c(S(=O)(=O)N2CCN(c3cccc(Cl)c3)CC2)c(C)n1C	·	·	0.0%	·	7.0%	·
O=c1c(-c2ccc(O)cc2)coc2cc(O)cc(O)c12	1.6%	7.9	-4.9%	-1.2%	0.9%	-80.6%
O=C(Nc1ccc(N2CCOCC2)c(F)c1)c1ccncc1	2.24µM*	-1.2	-1.8%	-4.1%	-20.2%	-22.5%
C/C=C(/C)C(=O)O[C@H]1C[C@@]2(C)O[C@H]2[C@@H](OC(C)=O)C2(C)CC[C@@](O)(C(C)C)C12 (some centres undefined)	·	-0.3	-3.0%	·	-11.3%	·
Cc1ccc(-c2nn3c(=O)cc(CN4CCN(C(=O)c5ccc(C(C)(C)C)cc5)CC4)nc3s2)cc1	·	·	0.4%	·	-2.5%	·
CCOc1ccccc1-c1nnc2n1N=C(c1ccc(OC)cc1)CS2	·	-1.4	-2.9%	·	4.8%	·
O=c1[nH]nnc2sc3c(c12)CCCC3	11.2µM*	7.4	-6.2%	2.1%	-3.0%	6.7%[10 µM]
CCOc1cc(CNCCSc2nnnn2-c2ccccc2)cc(Cl)c1OC	·	·	?	·	-13.1%	·
O=C1C=C(N2CCOCC2)c2ccccc2C1=O	·	-66.3*	·	·	·	·
Cc1ccc(C)c(S(=O)(=O)Nc2ccc3scnc3c2)c1	-21.7%	-45.2*	1.0%	-0.1%	-22.4%	-58.1%
COc1ccc(N2CCN(C(C)C(=O)N3CCc4ccccc43)CC2)cc1 (centres undefined)	·	2.5	·	·	·	·
Cc1ccsc1C1NC(=O)c2ccccc2N1 (centres undefined)	0.1%	0.3	-5.5%	28.2µM*	-3.1%	7.0%[10 µM]
COc1ccc(OC)c(-c2nnc3n2N=C(c2ccccc2OC)CS3)c1	·	-4.5	-0.4%	·	-6.1%	·
CCn1cc2c(n1)-c1c(oc(C(=O)Nc3ccc(Br)cc3F)c1C)CC2	·	·	-23.6%	·	-2.6%	·
CCCCN(CC)CCNC(=O)CCC(=O)Nc1ccc2nc(N3CCN(C)CC3)cc(C)c2c1	-10.1%	-33.6*	-4.8%	?	0.6%	·
SMILES	HttQ103 aggreg	Coupling enz	TexasRed fluor	KDM4E inh	TRb SRC2 PPI	HTT cytoprotect
O=C(Nc1ccccc1)Nc1cccc(C(F)(F)F)c1	22.4µM*	2.0	0.6%	-3.4%	0.2%	-80.5%
CO[C@]12C(COC(N)=O)C3=C(C(=O)C(C)=C(N)C3=O)N1CC1NC12 (some centres undefined)	12.6µM*	-39.6*	-2.4%	?	4.7%	-288.7%
COc1ccccc1N(C)C(=O)Cn1c(=O)oc2cc(S(=O)(=O)N3CCCC3)ccc21	·	·	-1.7%	·	-4.5%	·
Nc1c(C(=O)NCc2ccco2)c2nc3ccccc3nc2n1CCc1ccccc1	?	-34.1*	-1.0%	?	2.9%	·
C=CCSc1nnc(NC(=O)c2cccc(S(=O)(=O)N(C)c3ccccc3)c2)s1	10µM*	13.4	-0.4%	?	1.2%	-18.3%[0.074 µM]
N#Cc1ccc(Oc2cccc3cccnc23)c([N+](=O)[O-])c1	·	-37.0*	·	·	·	·
O=C(Nc1ccc(OC(F)F)c(Cl)c1)Nc1ccc2c(c1)OCO2	11.2µM*	0.1	-3.0%	-4.6%	-8.1%	-1.8%[10 µM]
Nc1cnccc1C(=O)O	8.2%	-50.5*	10.6%	0.631µM*	?	-35.8%
CCCC1=[N+](CC)CCn2c(C)ccc21	11.2µM*	0.3	-0.9%	-21.1%	8.3%	31.3%[10 µM]
O=C(Cc1c[nH]c2ccccc12)N/N=C/c1ccccc1O	-16.9%[9.22 µM]	-0.3	-7.1%	25.1µM*	-8.0%	25.8%[10 µM]
COc1cccc(C2=Nn3c(nnc3-c3cccc(OC)c3)SC2)c1	·	0.2	-4.9%	·	-6.8%	·
CCCCCCCCCCCCCCN(C)C	·	·	-2.0%[201 µM]	·	8.8%[201 µM]	·
COCCNc1cc(-c2ccccc2C(F)(F)F)ncn1	·	-0.3	-3.9%	?	2.0%	-9.4%
COc1ccc(NC(=O)c2c(C)oc3ccc(O)c(CN4CCCCCC4)c23)cc1Cl	·	·	794µM*[quencher]	·	-8.5%	·
CCO[Si](CCC#N)(OCC)OCC	·	·	-2.3%[201 µM]	·	3.3%[201 µM]	·
C=CCOn1c(=O)c(-c2ccc(C)cc2)[n+]([O-])c2ccccc21	·	0.1	·	·	·	·
CC(C)C[C@H](NC(=O)[C@H](CC(C)C)NC(=O)[C@H](CCC(N)=O)NC(=O)[C@H](CO)NC(=O)[C@@H]1CCCN1C(=O)[C@H](CO)NC(=O)[C@H](CO)NC(=O)[C@@H](NC(=O)[C@H](Cc1cnc[nH]1)NC(=O)[C@H](CCC(=O)O)NC(=O)[C@H](Cc1ccc(O)cc1)NC(=O)[C@H](CCCCN)NC(=O)[C@H](CCC(N)=O)NC(=O)[C@H](Cc1ccc(O)cc1)NC(=O)[C@H](CC(=O)O)NC(=O)[C@@H](NC(=O)[C@@H]1CCCN1C(=O)[C@H](CC(=O)O)NC(=O)[C@H](CC(N)=O)NC(=O)[C@H](CC(=O)O)NC(=O)CNC(=O)[C@H](CC(=O)O)NC(=O)[C@@H]1CCCN1C(=O)[C@H](CCC(N)=O)NC(=O)[C@H](Cc1ccc(O)cc1)NC(=O)[C@H](C)NC(=O)[C@H](Cc1c[nH]c2ccccc12)NC(=O)[C@H](Cc1ccccc1)NC(=O)[C@@H](NC(=O)[C@@H](N)CO)[C@@H](C)O)[C@@H](C)O)[C@@H](C)O)C(=O)N[C@@H](C)C(=O)N1CCC[C@H]1C(=O)NCC(=O)N[C@@H](CC(=O)O)C(=O)N[C@@H](Cc1ccc(O)cc1)C(=O)O	·	-0.3	-1.8%	·	-6.9%	·
Brc1ccc2[nH]c3c(c2c1)CCC3	24.3%[9.22 µM]	-0.1	-1.4%	-22.8%	-7.3%	25.0%[10 µM]
Cc1cccc2sc(N(Cc3cccnc3)C(=O)CCS(=O)(=O)c3ccccc3)nc12	·	·	-0.4%	·	-3.0%	·
O=C(Nc1cc(S(=O)(=O)N2CCCCC2)ccc1Cl)c1ccccc1NS(=O)(=O)c1ccc(F)cc1	3.16µM*	6.1	-16.8%	?	28.1%	-67.3%[10 µM]
O=S(=O)(Nc1nnc(-c2ccccc2)s1)c1ccc(Cl)cc1	35.5µM*	19.6	0.8%	3.2%	-12.9%	-23.6%
CCOC(=O)C(C)Sc1nc2c(c(-c3cccs3)c1C#N)CCC2 (centres undefined)	17.8%	3.4	-0.9%	4.9%	-0.1%	·
